In PubChem BioAssay (Tox21):
Results filed as inconclusive are left out. Some structures have more than one record in an assay (separate samples or runs), and their calls can disagree. Active and inactive are the calls of the source. Calls follow the shape of the dose curve; as a rule, active = well fitted cell-killing curve with a large enough effect in the repeat runs; inconclusive = weak or mixed curves; inactive = flat fitted curve, though single readings scatter.

Experiment: qHTS assay to identify small molecule antagonists of the estrogen receptor beta (ER-beta) signaling pathway - cell viability counter screen (AID 1259382); also: nearly all actives have a fitted effect of over 55% in size
Details: ER-beta-UAS-bla HEK293T viability, CellTiter-Glo luminescence, 16 h; series mostly up to 92.4 µM; activity change, negative = cytotoxicity: at the top concentration
Text: U.S. Tox21 Program National Center for Advancing Translational Sciences [NCATS] NIH Chemical Genomics Center [NCGC] U.S. Environmental Protection Agency [EPA] National Institutes of Environmental Health Sciences [NIEHS] National Toxicology Program [NTP] U.S. Food and Drug Administration [FDA] Tox21 Assay Overview: Estrogen receptor (ER), a nuclear hormone receptor, plays an important role in development, metabolic homeostasis and reproduction. Two subtypes of ER, ER-alpha and ER-beta, have similar expression patterns with some uniqueness in both types. Endocrine disrupting chemicals (EDCs) and their interactions with steroid hormone receptors like ER causes disruption of normal endocrine function. To identify the compounds that inhibit ER signaling, an ER-beta-UAS-bla GripTite cell line (Life Technologies, Madison, WI, USA) containing a beta-lactamase reporter gene under the control of an UAS response element was used to screen Tox21 10K compound library. The cytotoxicity of the Tox21 compound library against the ER-beta-bla cell line was tested in parallel by measuring the cell viability using CellTiter-Glo assay in the same wells.
Tox21 Assay Protocol Summary: ER-beta-UAS-bla HEK293T cells were dispensed at 2,000 cells/4 uL of assay medium containing 2% charcoal stripped FBS per well into black wall/clear-bottom 1536-well plates using a Multidrop Combi (ThermoFisher Scientific, Waltham, MA) dispenser. After the assay plates were incubated at a 37C and 5% CO2 for 6 hr, 23 nL of compounds dissolved in DMSO, positive controls or DMSO only was transferred to the assay plate by a Pintool station (Kalypsys, San Diego, CA), followed by addition of 1 uL (1nM as final concentration) of 17-beta-estradiol (E2) in assay medium using a Flying Reagent Dispenser (FRD, Aurora Discovery, San Diego, CA). The plates were incubated at 37C and 5% CO2 for 16 hr. Then 1 uL of LiveBLAzer B/G FRET substrate was added using a Flying Reagent Dispenser, the plates were incubated at room temperature for 2 hours, and fluorescence intensity was measured by an Envision plate reader (PerkinElmer, Shelton, CT). For cell viability readout that measures cytotoxicity, 4 uL/well of CellTiter-Glo reagent was added into the assay plates using a FRD. After 30 min incubation at room temperature, the luminescence intensity in the plates was measured using a ViewLux (PerkinElmer) plate reader.
% is scaled to controls: 0 for no effect and ±100 for the full control effect; potency is read from the fitted curve at half-maximal effect.

Compound	activity change, negative = cytotoxicity	Potency
CC(C)CC(C)N (stereo not given)	4.52% (inactive)	–
Oc1ccc(C(=C(Cl)Cl)c2ccc(O)cc2)cc1	–	68.5 µM (active)
CC(O)C#N (stereo not given)	8.36% (inactive)	–
COc1cc(C=O)cc2c1[C@H](COC(N)=O)[C@]1(OC(C)=O)ON2C[C@H]2[C@@H]1N2C(C)=O	7.81% (inactive)	–
C=CCOC(N)=O	6.5% (inactive)	–
CC(c1ccc(O)cc1)c1ccc(O)cc1	–	45.5 µM (active) and inactive
CCCCCCCCCBr	0.405% (inactive)	–
CCCCCCCCCCCCCCCCCCn1cc[n+](C)c1	–	30.5 µM (active)
BrC(Br)Br	7.49% (inactive)	–
CC(C)OS(C)(=O)=O	0.617% (inactive)	–
CC(C)(C)OO	1.65% (inactive)	–
COc1ccc([N+](=O)[O-])cc1O	1.01% [at 42.5 µM] (inactive)	–
CC1(C)[C@H](C(=O)O[C@H](C#N)c2cccc(Oc3ccccc3)c2)[C@@H]1/C=C(\Cl)C(F)(F)F	–	inactive
O=[N+]([O-])c1ccc2ccc3cccc4ccc1c2c34	-18.3% (inactive)	–
Oc1ccccc1Br	3.22% (inactive)	–
CC(C)CCCCCCCOP(=O)(Oc1ccccc1)Oc1ccccc1	-9.55% (inactive)	–
NC(=O)CCl	0% (inactive)	–
Cc1cc(C)cc(OP(=O)(Oc2cc(C)cc(C)c2)Oc2cc(C)cc(C)c2)c1	2.2% (inactive)	–
COC(=O)N(C(=O)N1CO[C@@]2(C(=O)OC)Cc3cc(Cl)ccc3C2=N1)c1ccc(OC(F)(F)F)cc1	-8.47% (inactive)	–
Brc1c(Br)c(Br)c(Oc2c(Br)c(Br)c(Br)c(Br)c2Br)c(Br)c1Br	4.03% [at 19 µM] (inactive)	–

Compound	activity change, negative = cytotoxicity	Potency
CCCCCCCCCCCCCN1CC(C)OC(C)C1 (stereo not given)	0.187% (inactive)	–
Cc1ccc(CCl)cc1	7.03% (inactive)	–
CCOP(=S)(OCC)SCS(=O)(=O)CC	-0.904% (inactive)	–
N#Cc1ccccc1N	0% (inactive)	–
O=C/C(Cl)=C(/Cl)C(=O)O	–	inactive
CCCN(CCC)c1c([N+](=O)[O-])cc(S(N)(=O)=O)cc1[N+](=O)[O-]	–	54.9 µM (active)
FC(Cl)(Cl)Cl	3.91% (inactive)	–
N#CCCO	9.95% (inactive)	–
N#Cc1c(-c2ccc(Cl)cc2)[nH]c(C(F)(F)F)c1Br	–	38.6 µM (active)
CC(=O)c1cc(C(C)(C)C)cc2c1CCC2(C)C	12.6% (inactive)	–
Cc1cc(N=Nc2ccccc2C)ccc1N	–	54.5 µM (active)
CC(C)[C@H](C(=O)OC(C#N)c1cccc(Oc2ccccc2)c1)c1ccc(OC(F)F)cc1 (stereo not given in full)	9.41% (inactive)	–
CC(C)[C@H](C(=O)O[C@H](C#N)c1cccc(Oc2ccccc2)c1)c1ccc(Cl)cc1	1.88% (inactive)	–
Clc1ccc(CO/N=C(\Cn2ccnc2)c2ccc(Cl)cc2Cl)c(Cl)c1	–	29.8 µM (active)
CC(Cc1ccc(C(C)(C)C)cc1)CN1C[C@@H](C)O[C@@H](C)C1 (stereo not given in full)	2.89% (inactive)	–
CC(C)(c1ccc(O)c(-c2ccccc2)c1)c1ccc(O)c(-c2ccccc2)c1	–	27.3 µM (active)
CC(=O)/C=C/c1ccc2c(c1)OCO2	11.5% (inactive)	–
COP(=S)(OC)Oc1cc(Cl)c(Br)cc1Cl	-0.445% (inactive)	–
COC[C@H](C)N(C(=O)CCl)c1c(C)csc1C	12.1% (inactive)	–
CCc1cc(C)cc(CC)c1-c1c(OC(=O)C(C)(C)C)n2n(c1=O)CCOCC2	0% (inactive)	–
